Rows were chosen to be rich in hits. Some 19% of all compounds tested hit in one or more screens of this group.
IL-1B inflam inh = qHTS for Inhibitors of Inflammasome Signaling: IL-1-beta AlphaLISA Primary Screen. activity change, % at 57.5 µM. AID 743279, 2014. 360,000 tested, 4.7% active. THP-1 LPS/ATP IL-1B secretion, AlphaLISA, 16 h; active compounds read low; in the data active = activity change below about -50%; inconclusive = mostly about -30% to -49%
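Secreted IL-1B measured by AlphaLISA bead assay after 16 h compound exposure of THP-1 cells; compounds (final up to 57.5 uM) added 1 h before LPS (250 ng/mL) and ATP (1.25 mM) stimulation; lower signal means less secretion.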
BCR signal inh = qHTS Assay to Find Inhibitors of Chronic Active B-Cell Receptor Signaling. ABC-DLBCL IkBa-CBG/CBR reporter, luminescence ratio, 4 h. Potency, µM (series often up to 46.1 µM), most hits filed as inhibitors. 340,000 tested, 0.05% active. AID 493014, 2011; active = well fitted inhibition curve with a large enough effect in the signal ratio, with a control signal flat, not every such curve was filed as active; inconclusive = small, poorly fitted or top-dose-only effect, or effect the other way, or a change in a side signal; the % refers to the signal ratio
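TMD8 ABC-DLBCL cells carrying doxycycline-inducible green luciferase fused to IkappaBalpha plus unfused red luciferase were exposed to compounds (up to 46 uM) for 4 hrs at 37C. Activity came from the overlap-corrected green/red luminescence ratio.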
TDP1 cell CPT = qHTS for Inhibitors of human tyrosyl-DNA phosphodiesterase 1 (TDP1): qHTS in cells in presence of CPT | Potency, µM (titrated, usually from 46.2 µM), most hits filed as inhibitors | 420,000 tested, 12% active | chicken DT40 Tdp1-/-;hTDP1 cells + 20 nM CPT, ATP luminescence, 48 h; note: nearly all actives have a fitted effect of over 55% in size
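Cell growth measured by CellTiter-Glo luminescence after a minimum 48 h, 37 C compound exposure with 20 nM CPT in Tdp1-knockout DT40 cells stably expressing hTDP1, seeded 400/well; qHTS titration format.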
SW480 rerep = A quantitative high throughput screen for small molecules that induce DNA re-replication in SW480 colon adenocarcinoma cells | SW480 DNA re-replication, Hoechst DNA content imaging, 48 h | Potency, µM (highest dose often 46.1 µM), usual class: activators | 340,000 tested, 1.8% active; note: nearly all actives have a fitted effect of over 55% in size
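First, 250 cells per well were seeded. Next, compound or vehicle (23 nL) was pinned in, plates sat 48 hr at 37 C. Finally Hoechst was added for 40 min before fluorescence scanning.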
TDP1 cell noCPT = qHTS for Inhibitors of human tyrosyl-DNA phosphodiesterase 1 (TDP1): qHTS in cells in absence of CPT; DT40 Tdp1-/- hTDP1 cells, no CPT, ATP luminescence, 48 h; Potency, µM (top dose mostly 46.2 µM), actives largely listed as inhibitors; 420,000 tested, 15% active; AID 686978, 2013; note: nearly all actives have a fitted effect of over 55% in size
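Luminescent ATP content (CellTiter-Glo) served as the growth readout. Knockout chicken DT40 cells expressing human TDP1 were exposed to compounds without camptothecin for a minimum 48 hr at 37 °C.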
MCF10A rerep = A quantitative high throughput screen for small molecules that induce DNA re-replication in MCF 10a normal breast cells | MCF 10A DNA re-replication, Hoechst nuclear intensity, 48 h | Potency, µM (top dose mostly 46.1 µM), most hits filed as activators | 350,000 tested, 2.9% active | AID 624296, 2012; note: nearly all actives have a fitted effect of over 50% in size
Large screens that a line does not name were inactive. Unless noted, calls come from the whole dose curve; as a rule, active = well fitted curve in the direction sought with a large enough effect; inconclusive = small, poorly fitted or top-dose-only effect, or another doubt; inactive = no such curve, though single readings can be large; an effect the other way counts as inactive or inconclusive.

CCn1c(SC)nnc1-c1c[nH]c2ccccc12	BCR signal inh inconclusive
CN(Cc1ccccc1)C(=O)c1cccc(NC(=O)Cc2ccc(NC(=O)C3CCN(C(=O)C4CCCC4)CC3)cc2)c1	TDP1 cell CPT inconclusive, TDP1 cell noCPT inconclusive, MCF10A rerep inconclusive (no result: BCR signal inh)
COc1ccccc1C(=O)NCc1nc2cccnc2n1Cc1ccc(F)cc1	TDP1 cell noCPT inconclusive (no result: IL-1B inflam inh, BCR signal inh, SW480 rerep, MCF10A rerep)
O=C(COC(=O)/C=C/c1ccc(F)cc1)NCc1ccco1	none
CC(CN1CCN(C)CC1)OC(=O)c1ccc(Cl)cc1 (centres undefined)	IL-1B inflam inh -84, MCF10A rerep inconclusive
CC(C)=CCC/C(C)=C/CNC(=O)C[C@H]1C[C@H](C(=O)N2CCCCC2)[C@@]2(C)c3[nH]c4cc(CCC(=O)N(C)C)ccc4c3CCN2C1=O	IL-1B inflam inh -67.9, TDP1 cell CPT 7.31µM, TDP1 cell noCPT 14.6µM, MCF10A rerep inconclusive
C=CCOC(=O)Nc1ccc(Cl)cc1NC(=O)OCC=C	BCR signal inh inconclusive
COc1ccc(S(=O)(=O)c2c(C(=O)c3ccc(C)c(C)c3)cnc3ccc(C)cc23)cc1	TDP1 cell CPT 7.31µM, TDP1 cell noCPT 6.51µM (no result: IL-1B inflam inh, BCR signal inh, SW480 rerep, MCF10A rerep)
CSCCC(NS(=O)(=O)c1ccc(Cl)cc1)C(=O)OCc1cccc(Cl)c1 (centres undefined)	TDP1 cell CPT inconclusive, SW480 rerep inconclusive, TDP1 cell noCPT inconclusive, MCF10A rerep inconclusive
CCCCC(=O)NC(c1ccccc1OC)c1ccc2cccnc2c1O (centres undefined)	BCR signal inh inconclusive, TDP1 cell CPT 20.6µM, SW480 rerep 0.731µM, TDP1 cell noCPT 18.4µM
CC(=O)Nc1ccc(Nc2nc(C)nc3c2nnn3Cc2ccccc2Cl)cc1	SW480 rerep inconclusive, TDP1 cell noCPT 16µM, MCF10A rerep inconclusive
CC[C@@]1(C(=O)OC)N[C@H](CN(C)C(=O)c2ccc(F)cc2)[C@@H]2C(=O)N(Cc3ccccc3)C(=O)[C@@H]21	none
CC(=O)c1cccc(NC(=O)c2cccc(NC(=O)c3ccco3)c2)c1	BCR signal inh inconclusive
O=C1C2=C(c3ccccc31)[N+](=O)C1CCCCC1N2[O-] (centres undefined)	TDP1 cell CPT 23µM, TDP1 cell noCPT 15µM
Cc1ccccc1C(=O)NC1CCN(C(=O)Nc2ccccc2Cl)CC1	IL-1B inflam inh inconclusive, TDP1 cell noCPT inconclusive
CCN(CC)CCOC(=O)c1ccc(NC(=O)CCCN2C(=O)S/C(=C/c3ccc(OC)cc3)C2=S)cc1	IL-1B inflam inh -69.0, BCR signal inh inconclusive, TDP1 cell CPT inconclusive, SW480 rerep 22.4µM, TDP1 cell noCPT 20.6µM, MCF10A rerep inconclusive
CCOc1ccc(S(=O)(=O)Nc2cccc(C(=O)N3CCN(c4cccc(OC)c4)CC3)c2)cc1	BCR signal inh inconclusive, TDP1 cell CPT 23µM, TDP1 cell noCPT 18µM
O=C1OC[C@H](Cc2ccc3c(c2)OCO3)/C1=C\c1ccc2c(c1)OCO2	IL-1B inflam inh inconclusive, TDP1 cell CPT 5.8µM, TDP1 cell noCPT 8.2µM
Cc1nc2c(nnn2Cc2ccccc2)c(=O)[nH]1	TDP1 cell CPT 23µM, TDP1 cell noCPT inconclusive
S=C(NCCc1ccccc1)NC1CC2CCC(C1)N2Cc1ccccc1 (centres undefined)	IL-1B inflam inh -60, TDP1 cell CPT inconclusive, TDP1 cell noCPT inconclusive
O=C(CCn1cnc2onc(-c3ccc(F)cc3)c2c1=O)Nc1cccc(C(F)(F)F)c1	TDP1 cell CPT 16µM, TDP1 cell noCPT 16µM (no result: IL-1B inflam inh, BCR signal inh, SW480 rerep, MCF10A rerep)
CCOC(=O)C(=CNc1ccc(OC)cc1[N+](=O)[O-])C(=O)OCC	TDP1 cell CPT 16.4µM, TDP1 cell noCPT 11.6µM
O=C(C[C@@H]1C/C=C\CC[C@H](Cc2ccc(F)cc2)C(=O)OC[C@@H]2CCCN2C1=O)N[C@H](CO)Cc1ccccc1	BCR signal inh inconclusive, TDP1 cell CPT 6.5µM, SW480 rerep inconclusive, TDP1 cell noCPT 5.2µM, MCF10A rerep inconclusive
CCC(=O)N(C)C[C@H]1Oc2cc(-c3ccccc3F)ccc2S(=O)(=O)N([C@H](C)CO)C[C@H]1C	TDP1 cell CPT inconclusive, TDP1 cell noCPT inconclusive (no result: BCR signal inh, SW480 rerep, MCF10A rerep)

Assay outcomes: PubChem BioAssay, National Center for Advancing Translational Sciences (NCATS)
